Assay results: PubChem BioAssay AID1117319 (Southern Research Institute, 2015)
Where “and” joins values, the source holds several entries; their conditions need not be identical. Equal values may be shown once. In all, about 260,000 compounds went through this assay and about 1,500 (0.58%) were called active. Roughly 5% stayed inconclusive and do not appear here.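 The calls were made as follows: active = inhibition above a set limit at one or more doses, reproduced on every date tested; inconclusive = results disagree between test dates, or hit never tested in dose response; inactive = the rest.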 The list is a sample of the results. Entries with a potency or affinity are not part of this list.

Target: Virion infectivity factor (Human immunodeficiency virus type 1 group M subtype B (isolate BH10)) + Virion infectivity factor (Human immunodeficiency virus type 1 group M subtype B (isolate BRU/LAI)) + Virion infectivity factor (Human immunodeficiency virus type 1 group M subtype B (isolate PCV12)) + Virion infectivity factor (Human immunodeficiency virus type 1 group M subtype B (isolate HXB2)) + DNA dC->dU-editing enzyme APOBEC-3G (Homo sapiens) (UniProt P69720+P69721+P69722+P69723+Q9HC16)
Assay: inhibitors of Vif binding to APOBEC3G peptide, primary screen, biochemical, TR-FRET, GST-Vif 1-94, biotin-A3G peptide, dose response retest (AID 1117319);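 also: Vif residues 1-94 fused to GST binding biotinylated APOBEC3G peptide 110-148; 0% = full assay without inhibitor and 100% = GST in place of GST-Vif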
Settings: active compounds read high

inhibition, inactive:
Cc1cc(C)c(S(=O)(=O)N2CCCCC2)c(C)c1N(C)S(=O)(=O)c1ccccc1 -2.38%
Cc1cc(C)c(S(=O)(=O)N2CCCCC2)cc1N(C)S(=O)(=O)c1ccc(Cl)cc1 17.4% and -11.3%
CN(C)N1C(N)=C(C#N)C(c2ccccc2)C2=C1CCCC2=O (stereo not drawn) 9.57%
Cc1ccc(C2C(C#N)=C(N)N(c3cccnc3)C3=C2C(=O)CCC3)c(C)c1 (stereo not drawn) -5.44%
COc1cc(C2C(C#N)=C(N)N(N(C)C)C3=C2C(=O)CCC3)ccc1O (stereo not drawn) 3.96%
CN(C)N1C(N)=C(C#N)C(c2cccnc2)C2=C1CC(C)(C)CC2=O (stereo not drawn) -8.23%
CC(C)(C)NC(=O)CSc1nc(O)cc(=O)[nH]1 6.41%
CCC1=NN(C(=O)Cc2ccc([N+](=O)[O-])cc2)C(O)(C(F)(F)F)C1 (stereo not drawn) 17.1%
CC1CN(c2ccccc2)CCN1Cc1nc(Cc2ccccc2)no1 (stereo not drawn) -4.62%
Cc1ccc(-c2csnn2)cc1 -3.52%
O=C(Nc1ccc(Cl)cc1)c1cncs1 -5.16%
COC(=O)CSC(=S)N1CCCC(C)C1 (stereo not drawn) -1.45%
COc1ccc(Nc2nc(OC)nc(OC)n2)cc1 2.78%
COc1ccc(Nc2c(C)cccc2C)cc1 -5.1%
Cc1ccccc1-n1c(-c2ccc(Cl)cc2)cnc1SCC(=O)NC1CCS(=O)(=O)C1 (stereo not drawn) -0.29%
Oc1ccc(-c2cn3c(n2)SCC3)cc1 1.62%
Cc1ccc(-c2cn3c(n2)SCC3)cc1 -0.83%
CC(=O)c1cccc(CN2CCN(Cc3ccc(C)cc3)C(CCO)C2)c1 (stereo not drawn) -2.61%
COC(=O)C(C)(C)ONC(=O)Nc1ccccc1Br 23.3%
CC1(C)Cc2c(C#N)c(N3CCN(C(=O)c4ccccc4Cl)CC3)nc(-c3ccco3)c2CS1 15%
CC1CCN(c2nc(-c3ccco3)c3c(c2C#N)CC(C)(C)OC3)CC1 27.3%
COC(=O)C1=C(C)Nc2nnnn2C1c1cc(OC)ccc1OC (stereo not drawn) -7.75%
CCCCN(CC)CCNC(=O)c1nn(-c2ccc(OC)cc2)c(=O)c2c1c1ccccc1n2C 6.38%
CCCCOc1ccccc1C1NC(=O)NC(C)=C1C(=O)OCCOCC (stereo not drawn) 2%
CCCOc1ccccc1C1NC(=O)NC(C)=C1C(=O)OCc1ccccc1 (stereo not drawn) -9.5%
CCc1nnc(NS(=O)(=O)c2ccc(NC(=S)Nc3ccc(F)cc3)cc2)s1 -0.27%
CCN1/C(=C/C(C)=C/c2sc3ccccc3[n+]2CC)Sc2ccccc21 -17.9%
CC[n+]1c(/C=C/C=C/N(C(C)=O)c2ccccc2)sc2ccccc21 8.36%
CCN(CC)CCN=C1CCCc2ccccc2N1 0.69%
O=C(Nc1cccc(S(=O)(=O)N2CCOCC2)c1)c1cc2ccccc2o1 -1.28%
CC(=O)Oc1ccc(/C=N/NS(=O)(=O)c2ccccc2)cc1 -10.3%
Cc1ccc(S(=O)(=O)c2c(N)n(Cc3ccco3)c3nc4ccccc4nc23)cc1 2.43%
Cc1ccc(S(=O)(=O)c2c(N)n(Cc3ccco3)c3nc4ccccc4nc23)cc1C 5.39%
Cc1ccn2c(/C=N/OCc3ccc(F)cc3)c(-c3ccc(Cl)cc3)nc2c1 -1.15%
CCCCN(CCCC)CC1OCc2ccccc2CO1 -2.33%
COc1ccc(-c2nn(-c3ccccc3)cc2CNC[C@H]2O[C@@H](n3cnc(C(N)=O)n3)[C@H](O)[C@@H]2O)cc1 12.8%
CCC(C)Nc1nc(C)nc2c1oc1ccccc12 (stereo not drawn) -0.82%
CC(=O)c1sc(=S)n(Cc2ccccc2)c1C -9.02%
COc1cc2c(cc1OC)C(Cc1ccc(O)cc1)NCC2 (stereo not drawn) 16.4%
COc1cc2c(cc1O)C(Cc1ccc(O)cc1)NCC2 (stereo not drawn) -2.34%
CC(Oc1ccccc1F)c1nnc(SCC(=O)NCc2ccc3c(c2)OCO3)o1 (stereo not drawn) -7.49%
COc1ccc(-n2cc(-c3ccc(Cl)cc3)[nH]c2=S)cc1 -54.3%
O=C(c1ccc(Cl)cc1)C1CCCN(Cc2cccn2-c2ccccn2)C1 (stereo not drawn) -9.46%
CCOc1cc(C(=S)N2CCOCC2)ccc1OC(=O)c1ccc(C)cc1 4.9%
N#C/C(=C(/O)COc1ccc(Cl)cc1)c1nc2ccccc2s1 5.6%
CC(C)NCC(O)c1cc(O)cc(O)c1 (stereo not drawn) 5.35%
CCC(c1ccccc1)C(CC)c1cc(O)c(O)c(O)c1 (stereo not drawn) 27.3%
CCC(NC(C)C)C(O)c1ccc(O)c(O)c1 (stereo not drawn) -1.98%
COc1ccc([C@H](C)NC[C@H](O)c2ccc(O)c(NC=O)c2)cc1 26%
CNC[C@H](O)c1cccc(O)c1 -0.43%
CC(C)NCC(O)c1ccc(NS(C)(=O)=O)cc1 (stereo not drawn) 4.04%
CN1/C(=C\C(=O)COC(=O)c2ccccc2O)C(C)(C)c2ccccc21 -8.33%
Cc1occc1-c1nnc(SCC(=O)Nc2ccccc2)n1C 1.99%
Oc1cccc(/C=N/N2CCN(c3ccccn3)CC2)c1 3.52%
CCN(CC)S(=O)(=O)c1cccc(-c2nn(-c3ccccc3)cc2/C=C(\C#N)C(=O)NCc2ccco2)c1 -3.43%
CCOc1ccc(CCNC(=O)C2CCN(S(=O)(=O)N3CCC(C)CC3)CC2)cc1OCC -6.54%
CCOc1ccc(CCNC(=O)C2CC=CCC2C(=O)OC(C)C)cc1OCC (stereo not drawn) 0.89%
CCOC(=O)c1[nH]c2cc(OC)c(OC)cc2c1NC(=O)CN1CCN(c2ccc(OC)cc2)C(C)C1 (stereo not drawn) 23%
Cc1cc(C(=O)N/N=C/c2ccc(-c3cccc(Cl)c3)o2)n[nH]1 -2.03%
Cc1ccc(-c2cc(N)n(-c3ccccc3)n2)cc1 -2.7%
Cc1ccc(-c2cc(N)n(-c3ccc(C)cc3)n2)cc1 -11.3%
CCOC(=O)c1ccc(N2C(=O)C3CC=C(C)CC3C2=O)cc1 (stereo not drawn) 24.6%
COc1ccc(C(=O)N/N=C/c2c(CO)cnc(C)c2O)cc1 8.42%
Cc1ncc(CO)c(/C=N/NC(=O)c2cc(Br)ccc2O)c1O 11%
O=C(N/N=C\c1cccnc1)c1ccccc1O -5.54%
O=C(N/N=C/c1cccnc1)c1ccccc1 -11.7%
Cc1ccc(NC2=NCCCCC2)cc1 0.64%
CCN(CC)C(=O)[C@H]1C[C@H](CC(=O)NC(C)(C)C)C(=O)N2CCc3c([nH]c4ccc(Cl)cc34)[C@]12C -8.68%
CNC(=O)CN(C1CCCCC1)S(=O)(=O)c1ccc(F)cc1 -2.39%
Cn1cccc1Cc1nnc(SCC(=O)NCc2ccco2)n1CCc1ccccc1 1.07%
CC1C/C(=C/c2cccn2C)C(=O)/C(=C/c2cccn2C)C1 (stereo not drawn) 32.9%
Cn1cccc1/C=C1\CC(C(C)(C)C)C/C(=C\c2cccn2C)C1=O (stereo not drawn) 1.11%
O=C1/C(=C/c2ccccc2)SC(=S)N1N1C(=O)C2CC2C1=O (stereo not drawn) -1.11%
CC(C)Cc1nnc(NC(=O)c2cccc(S(=O)(=O)N3CCN(C)CC3)c2)s1 3.22%
O=C(/C=C/c1ccccc1[N+](=O)[O-])OCC(=O)c1ccccc1 -4.21%
Cc1ccc(C(=O)CSc2nc3cccnc3n2C)cc1 6.72%
O=C(COc1cc(Cl)c(Cl)cc1Cl)NCCN1CCOCC1 8.15%
Cc1nnc(NC(=O)CCC(=O)NCc2ccco2)s1 6.21%
NC(=O)COC(=O)c1ccc(-c2ccccc2)cc1 -9.63%
NC(=O)COC(=O)c1ccc(C(=O)C(=O)c2ccccc2)cc1 4.49%
O=C(CSC(=S)N1CCOCC1)Nc1ncc2c(n1)CCCC2=O 1.41%
O=C(NCC(O)c1ccccc1)c1cccs1 (stereo not drawn) -7.1%
Cc1sc(NC(=O)c2ccco2)c(CN2CCN(c3ccccn3)CC2)c1C 17.2%
NC(=O)N/N=C/c1ccc(-c2ccc([N+](=O)[O-])cc2)o1 0.97%
O=C(O)c1cc(-c2ccc(/C=N/Nc3ccc([N+](=O)[O-])cn3)o2)ccc1Cl 5.44%
O=C(CCNC(=O)c1ccc([N+](=O)[O-])cc1)Nc1cc(Cl)ccc1N1CCOCC1 -3.46%
CC(=O)NC(=S)Nc1cc(C(=O)O)ccc1Cl -3.72%
CCCCC(=O)NC(=S)Nc1cc(C(=O)O)ccc1OC 6.07%
CCCCC(c1nnnn1CCOC)N1CCN(C(=O)c2ccco2)CC1 (stereo not drawn) 32.8% and -5.2%
Cc1ccc(CN(C)C(=O)CN2C(=O)NC3(CCCc4ccccc43)C2=O)c(C)c1 (stereo not drawn) -3.76%
CN(C)C(=O)CSc1nnc(Cc2ccccc2)n1Cc1ccco1 7.45%
O=C(Nc1cccc(-c2nnn(CC(=O)N3CCc4ccccc4C3)n2)c1)C1CCC1 -4.46%
CC(C)CC(=O)Nc1ccccc1-c1nnn(CC(=O)N2CCc3ccccc3C2)n1 10.6%
CC(=O)NCCOc1cccc2ccccc12 4.94%
CC(=O)NN1C(=O)/C(=C/c2ccc(C(C)C)cc2)SC1=S -3.47%
CC(=O)NN1C(=O)/C(=C\c2ccc(C)cc2)SC1=S -1.41%
CC(=O)NN1C(=O)/C(=C\c2ccc(Cl)cc2)SC1=S 7.42%
CC(=O)NN1C(=O)/C(=C\c2ccccc2)SC1=S 1.87%
